Compound activity: PubChem BioAssay, several laboratories
Most compounds without a hit are left out; they make up all but 3.3% or so of the library.
MITF act = MITF TRPM1 promoter activation in melanoma cells; SK-MEL-5 TRPM1-promoter luciferase, 24 h; % of positive control, neutral wells = 0; activation, % at 12.5 µM; hit rate 0.75% among 300,000;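 active means mean activation of at least 80% with every replicate also reaching 80%; inconclusive means mean reaches 80% but some replicate falls short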;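 further: 0% = neutral control wells and 100% = parthenolide positive control wells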
Wnt bcat act = activators of Wnt/beta-catenin signaling; Wnt/beta-catenin reporter cell assay, activator, plate reader; activation, % at 9.35 µM; hit rate 1.2% among 300,000; in the data active means activation above about 30%, passing the limit was not always enough; inconclusive means no clear call, values can overlap the other calls;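 further: 0% = neutral control wells and 100% = positive control wells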
GAA850 FXN act = activators of GAA850 frataxin (FXN) promoter. HEK293 lucGAA850 FXN promoter luciferase reporter, 24 h; percent of 10 µM SAHA response. activation, % at 6 µM. hit rate 0.56% among 360,000;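 active means activation above the average of all compounds screened plus 3 SD, cutoff fixed separately per campaign, cut at about 7.5% in these data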;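 further: 0% = DMSO wells and 100% = 10 µM SAHA wells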
esBAF inh = SWI/SNF esBAF complex inhibition; AID 602393; mouse ES cells, Bmi1-luciferase knock-in reporter, 24 h; 100% = twice the neutral-well signal; reporter increase, % at 12.5 µM; hit rate 2% among 350,000; in the data active means activation above about 40%; inconclusive means no clear call, values can overlap the other calls;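 further: 0% = median of the plate's neutral control wells and 100% = double that signal; a rise in the Bmi1 reporter signal indicates esBAF inhibition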
C2C12 statin = suppression of simvastatin myotoxicity; rescue of ATP level, % at 7.49 µM; hit rate 0.78% among 330,000; C2C12 myotubes + simvastatin, ATP luminescence, 48 h; scaled: DMSO 0, geranylgeraniol control 100;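 active means mean ATP rescue above about 67%, or every replicate alone reaching that limit, limit read from the data, passing the limit was not always enough; inconclusive means no clear call, values can overlap the other calls; inactive means mean under the limit and some replicate under it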;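 further: myotubes were challenged with 10 µM simvastatin during compound exposure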
Ring1 derepress = de-represses Ring1 in mouse ESCs, confirming esBAF inhibition; mouse ESC E14, Ring1 mRNA RT-qPCR fold change; fold change at 33 µM; 550 tested, under 10 active; shares compounds with esBAF inh; AID 743176;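 active means Ring1 gene expression raised more than 2-fold over untreated cells in both replicates at either tested dose; inconclusive means only one replicate above 2-fold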;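 further: Ring1 transcript normalised to actin housekeeping signal by TaqMan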
esBAF Fgf4 qPCR = esBAF inhibition confirmed by Fgf4 repression; shares compounds with esBAF inh; mouse ESC E14, Fgf4 mRNA qPCR fold change; hits give low values; Fgf4 expression fold change at 33 µM; hit rate 4% among 550; AID 743177;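 active means Fgf4 expression under 0.8 fold of control in both repeat measurements at one or both tested doses; inconclusive means under 0.8 fold in just a single repeat measurement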;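 further: Fgf4 transcript normalised to actin in duplex TaqMan qPCR; cells exposed to compound for 24 h before lysis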
Bmi1 derepress = confirmation of esBAF inhibitors: Bmi1 de-repression in mouse ESCs. shares compounds with esBAF inh. mouse ESE14 ES cells, Bmi1 mRNA qPCR fold; hits give high values. fold change at 33 µM. 550 tested, under 10 active;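 active means Bmi1 expression fold change above 6 at either tested concentration, seen in replicate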;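 further: higher fold means more Bmi1 de-repression and stronger esBAF inhibition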
A549 tox SP = kills or reduces viability of A549 cells; cell viability change % (negative = cytotoxic), % at 25 µM, hits read low; shares compounds with esBAF inh; A549 cytotoxicity, plate reader; 550 tested, under 10 active; call rule not given here
HepG2 tox SP = HepG2 cell cytotoxicity at single point; shares compounds with esBAF inh; plate reader; hits give low values; activity change, negative = inhibition, % at 25 µM; hit rate 4% among 550; AID 743189; in the data active means activity change below about -50%
HEK293 tox SP = HEK293 cell cytotoxicity at single point; shares compounds with esBAF inh; plate reader; activity change, negative = inhibition, % at 25 µM, hits read low; hit rate 3% among 550; AID 743190; in the data active means activity change below about -38%, passing the limit was not always enough
Starred values were filed as active, the others as inactive; ? = inconclusive; / = not tested or not shown.

SMILES	MITF act	Wnt bcat act	GAA850 FXN act	esBAF inh	C2C12 statin	Ring1 derepress	esBAF Fgf4 qPCR	Bmi1 derepress	A549 tox SP	HepG2 tox SP	HEK293 tox SP
Cn1c(COc2ccccc2)nc2ccccc21	/	42*	5	57*	-1	1	0.89	1.5	-20	-23	-21
C[C@H](CO)N1C[C@H](C)[C@@H](CN(C)C(=O)Nc2ccccc2)Oc2ccc(NC(=O)Cn3cnnn3)cc2CC1=O	/	/	/	-8	22	/	/	/	/	/	/
C=C1CCN([C@@H](C)C(=O)NCc2ccc(OC)cc2)S(=O)(=O)c2ccccc21	7	-1	-1	-5	-7	/	/	/	/	/	/
COc1ccc(CNc2nc3ccccc3s2)cc1OC	/	4	1	62*	34	0.99	0.87	1.6	-6	-5	-12
Cc1cccc(C)c1OCc1cc(C(=O)N2CCC(C3CCCCC3)C2)no1 (stereo not given)	56	24	4	56*	12	1.2	0.86	1.4	-3	2	-3
Nc1cc(OCc2ccccc2)ccc1OCc1ccccc1	62	-3	4	83*	-1	1.1	?	1.6	-15	-17	-10
CC(C)(C)C(=O)N1CCN(c2nc3ccc(Br)cc3s2)CC1	45	3	0	93*	-20	1.1	1	1.7	-3	10	-27
O=C(C[C@H]1C=C[C@@H](NC(=O)NC2CCCCC2)[C@@H](CO)O1)NCc1ccc(F)cc1	/	/	/	-4	-1	/	/	/	/	/	/
O=C(c1ccc(F)cc1)N1C[C@@H]2[C@H](c3ccccc31)[C@@H](CO)N2Cc1ccc2c(c1)OCO2	/	/	/	2	-6	/	/	/	/	/	/
CCOc1ccc2nc(N3CCC(C(=O)N4CCN(C(=O)c5ccco5)CC4)CC3)sc2c1	12	/	3	24	1	/	/	/	/	/	/
CC(=O)Nc1ccc(-c2nc3c(C)cccc3[nH]2)cc1	/	48*	5	60*	1	1.3	0.86	1.8	-6	-1	-2
O=C(Nc1ccccc1)c1cc(C2CCCN(C(=O)c3ccccc3)C2)on1 (stereo not given)	/	1	0	57*	-13	1.1	0.97	1	-20	-16	-27
CC(=O)Nc1nc(-c2ccc(-c3ccccc3)cc2)cs1	/	40*	2	68*	3	0.95	0.89	1.5	-12	-35	0
N/C(=N\OC(=O)C1CCCCC1)c1ccc(Cl)cc1	41	5	4	65*	8	0.97	1	1.6	-10	-25	-7
O=C(NC1CCCCCCC1)c1c(O)c2ccccc2[nH]c1=O	100*	/	1	91*	7	1.1	0.92	1.3	-6	18	-18
CC[C@]12c3[nH]c4ccc(Cl)cc4c3CCN1C(=O)[C@@H](CC(=O)NCC13CC4CC(CC(C4)C1)C3)C[C@@H]2C(=O)N1CCN(C(=O)c2ccco2)CC1	-42	-8	-2	14	-9	/	/	/	/	/	/
O=C(C[C@@H]1CC[C@@H](NC(=O)Nc2ccccc2F)[C@@H](CO)O1)NCc1ccc(Cl)cc1	/	/	/	-4	6	/	/	/	/	/	/
Cc1cc(C(=O)N2CCN(C/C=C/c3ccccc3)CC2)no1	7	/	2	0	5	/	/	/	/	/	/
C[C@@H]1CN([C@@H](C)CO)C(=O)c2cc(C#CC3CC3)cnc2O[C@@H]1CN(C)C(=O)C1CCCCC1	/	/	/	/	-1	/	/	/	/	/	/
COc1cc2ccccc2cc1C(=O)Nc1ccc(Br)cn1	62	8	4	86*	-22	0.99	0.91	1.4	2	3	0
O=C(Nc1nc2ccc(Cl)cc2s1)c1cccc(N2C(=O)CCC2=O)c1	52	?	4	67*	-1	1.7	1	1.3	-12	11	0
COc1ccccc1CCC(=O)Nc1nc2ccccc2[nH]1	80	31*	-4	61*	-18	1.1	0.38*	6.9*	-2	-11	16
Fc1ccc2nc(-c3ccccc3)ccc2c1	/	18	/	60*	-6	1.1	0.82	1.7	-4	-58*	-6
COc1cccc(NC(=O)C(=O)NCCC2CCCCN2S(=O)(=O)c2ccccc2)c1 (stereo not given)	110*	-3	3	79*	-3	0.99	0.94	1.8	-9	-33	-15
CC(=Nc1ccccc1O)c1sc2ccccc2c1O	49	86*	7	83*	17	0.81	1.1	2.2	-10	-9	1
SMILES	MITF act	Wnt bcat act	GAA850 FXN act	esBAF inh	C2C12 statin	Ring1 derepress	esBAF Fgf4 qPCR	Bmi1 derepress	A549 tox SP	HepG2 tox SP	HEK293 tox SP
CO[C@@H]1CN(C)C(=O)c2ccc(NC(=O)C3CCOCC3)cc2OC[C@H](C)N(C)C[C@@H]1C	/	/	/	-1	3	/	/	/	/	/	/
COc1ccc(-c2csc(Nc3cc(C)ccn3)n2)cc1C	19	13	4	46*	14	1.3	?	1.4	-6	-20	-9
Clc1ccc(-c2cn3cccnc3n2)cc1Cl	59	17	5	73*	10	1	1.3	0.92	12	-25	3
c1ccc(-c2csc(Nc3cccnc3)n2)nc1	57	/	2	61*	-31	1.1	1.1	1.3	-15	-14	-6
O=C(CC(=O)c1ccccc1)c1ccccc1	46	1	4	86*	-2	1.3	0.82	1.8	-5	-18	-3
C=C[C@@H]1c2c(F)cccc2N(S(=O)(=O)c2ccc(C)cc2)[C@H](c2ccc(OC(C)=O)cc2)C1(C#N)C#N	-2	-3	1	0	9	/	/	/	/	/	/
CCN(C(=O)CN1C(=O)S/C(=C\C=C\c2ccccc2)C1=O)C1CCS(=O)(=O)C1 (stereo not given)	11	4	6	55*	23	0.97	?	2	-1	-27	4
CNC[C@@H]1OCCCC[C@H](C)Oc2ccc(NC(=O)Nc3cccc4ccccc34)cc2C(=O)N([C@@H](C)CO)C[C@H]1C	/	/	/	1	15	/	/	/	/	/	/
COc1ccc2c(CN(C)Cc3ccccc3)cc(=O)oc2c1	/	16	/	57*	7	1.1	0.88	1.8	-13	-65*	-19
COc1ccc(OC)c(/C=C/C(=O)Nc2ccc(OC)nc2)c1	14	0	2	/	/	/	/	/	/	/	/
CCC(C)c1ccc(NC(=O)C2CC2)cc1 (stereo not given)	46	23	3	74*	-49	1.1	0.84	1.7	-13	-10	-4
CN(C)S(=O)(=O)c1ccc(C(=O)Nc2ccc3c(c2)CCC3)cc1	47	22	3	75*	-4	1	0.94	1.7	-2	-43	-14
C[C@@H]1CCCCO[C@H](CN(C)S(C)(=O)=O)[C@H](C)CN([C@@H](C)CO)C(=O)c2cc(NC(=O)c3ccncc3)ccc2O1	/	/	/	-6	/	/	/	/	/	/	/
